The text below walks through data of publication PMC9838217, “Structure of SALL4 zinc finger domain reveals link between AT-rich DNA binding and Okihiro syndrome”.

Where a chain is given by its changes, count along the chain named.

For one assay, the target named is T1, SALL4 ZFC4 WT (HT-SELEX) (Mus musculus, UniProt Q8BX22 870-940).
T1 sequence: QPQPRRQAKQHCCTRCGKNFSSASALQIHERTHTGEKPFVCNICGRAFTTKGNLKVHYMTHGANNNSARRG
The experiment in a line: HT-SELEX; high values mean tight binding. The following applies: protein: recombinant; vector His6-GST; dsDNA, one strand shown. In short, it runs like this: (§1)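 Recombinant mouse SALL4 zinc finger cluster 4 (residues 870–940, 1 µg), purified, was mixed with library DNA (1.5 µg in the first cycle, 200 ng thereafter) in 100 µl of buffer containing 10 mM Tris–HCl pH 7.5, 50 mM NaCl, poly(dI-dC) and DTT, and left for 10 min at room temperature. Complexes were captured on Ni2+ beads, washed, amplified by PCR and reselected for up to 6 cycles in triplicate, after which MiSeq sequencing and a 6-mer scan followed. Binding signal is the read fraction of each canonical k-mer, given as fold change relative to the starting random library.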
Turning to AGTGAG, the binding signal is 0.933 ± 0.017 fold-change vs cycle 0.
Same read-out and setting: the figure for ATTGTA is 2.07 ± 0.0871 fold-change vs cycle 0; for AGTATC it is 1.37 ± 0.0932 fold-change vs cycle 0; for ATCAAG it is 1.41 ± 0.0614 fold-change vs cycle 0.
On to ACGAAC, for which the binding signal is 0.667 ± 0.0536 fold-change vs cycle 0.
The same measure, in the same setting: the figure for ACTGAT is 1.4 ± 0.115 fold-change vs cycle 0.
For GATACC, the binding signal is 0.884 ± 0.044 fold-change vs cycle 0.
The same measure, in the same setting: in the case of AATATT it was 5.49 ± 0.414 fold-change vs cycle 0.
Still for that read-out and setting: in the case of AGGACT it was 0.864 ± 0.0148 fold-change vs cycle 0; in that of AAGCTG, 0.608 ± 0.0202 fold-change vs cycle 0.
On the same count and under the same terms, the figure for AAGTCG is 0.537 ± 0.0353 fold-change vs cycle 0; for ATATCA it is 2.74 ± 0.247 fold-change vs cycle 0.
Regarding AAGACC, the binding signal is 0.72 ± 0.0283 fold-change vs cycle 0.
CCGGTA: the binding signal stood at 0.345 ± 0.0119 fold-change vs cycle 0.
Regarding AGAACC, the binding signal turned out to be 0.8 ± 0.0457 fold-change vs cycle 0.
Take GTCGTA: the binding signal stood at 0.571 ± 0.0216 fold-change vs cycle 0.
Same read-out and setting: in the case of CAAGGG it was 0.487 ± 0.0326 fold-change vs cycle 0; in that of CACGAC, 0.303 ± 0.0099 fold-change vs cycle 0; in that of GGAACC, 0.444 ± 0.034 fold-change vs cycle 0.
For the sequence AGTCCA, the binding signal was 0.746 ± 0.0239 fold-change vs cycle 0.
The same measure, in the same setting: the figure for GAAATA is 2.68 ± 0.193 fold-change vs cycle 0; for AACGTT it is 1.19 ± 0.0242 fold-change vs cycle 0; for CTTATA it is 2.43 ± 0.156 fold-change vs cycle 0.
The same measure, in the same setting: in the case of AAGGTC it was 0.725 ± 0.0449 fold-change vs cycle 0; in that of GAAGTC, 0.797 ± 0.0523 fold-change vs cycle 0.
Same read-out and setting: the figure for CATATA is 2.3 ± 0.215 fold-change vs cycle 0; for CGATTC it is 0.682 ± 0.0336 fold-change vs cycle 0; for CGGTTA it is 0.677 ± 0.0447 fold-change vs cycle 0.
Regarding CTCACA, the binding signal came to 0.786 ± 0.0522 fold-change vs cycle 0.
On the same count and under the same terms, the figure for GGACGA is 0.34 ± 0.0131 fold-change vs cycle 0; for AATCAA it is 2.03 ± 0.0966 fold-change vs cycle 0.
Still for that read-out and setting: the figure for AGGAGC is 0.374 ± 0.0206 fold-change vs cycle 0.
On the same count and under the same terms, in the case of AAGTGA it was 1.34 ± 0.0271 fold-change vs cycle 0.
As for ACATCG, the binding signal was found to be 0.64 ± 0.0291 fold-change vs cycle 0.
The same measure, in the same setting: the figure for ATCTGA is 1.33 ± 0.0639 fold-change vs cycle 0; for ATACAC it is 1.31 ± 0.0559 fold-change vs cycle 0; for CTTCGA it is 0.707 ± 0.0176 fold-change vs cycle 0.
On the same count and under the same terms, the figure for ACAAGA is 1.29 ± 0.0493 fold-change vs cycle 0; for TCAACA it is 1.19 ± 0.0385 fold-change vs cycle 0.
The same measure, in the same setting: the figure for CGATCC is 0.359 ± 0.0529 fold-change vs cycle 0.

In the next assay the target is T2, SALL4 ZFC4 R900W (HT-SELEX) (Mus musculus, UniProt Q8BX22 870-940, R900W).
T2 sequence: T1 sequence with R31W
Put plainly: HT-SELEX; high values mean tight binding. The following applies: protein: recombinant; vector His6-GST; dsDNA, one strand shown. In short, it runs like this:
as §1
Consider AGTGAG, for which the binding signal worked out at 1.03 ± 0.0394 fold-change vs cycle 0.
The same measure, in the same setting: in the case of ATTGTA it was 2.03 ± 0.111 fold-change vs cycle 0; in that of AGTATC, 1.48 ± 0.12 fold-change vs cycle 0; in that of ATCAAG, 1.55 ± 0.0618 fold-change vs cycle 0.
On the same count and under the same terms, the figure for ACGAAC is 0.807 ± 0.0318 fold-change vs cycle 0; for ACTGAT it is 1.51 ± 0.108 fold-change vs cycle 0.
Still for that read-out and setting: the figure for GATACC is 0.969 ± 0.034 fold-change vs cycle 0.
For AATATT, the binding signal came to 2.54 ± 0.119 fold-change vs cycle 0.
The same measure, in the same setting: in the case of AGGACT it was 0.994 ± 0.0593 fold-change vs cycle 0.
AAGCTG: the binding signal is 0.708 ± 0.0215 fold-change vs cycle 0.
On the same count and under the same terms, the figure for AAGTCG is 0.634 ± 0.0134 fold-change vs cycle 0.
On the same count and under the same terms, the figure for ATATCA is 2.05 ± 0.0942 fold-change vs cycle 0; for AAGACC it is 0.834 ± 0.0193 fold-change vs cycle 0; for CCGGTA it is 0.396 ± 0.0133 fold-change vs cycle 0.
For AGAACC, the binding signal was 0.93 ± 0.0272 fold-change vs cycle 0.
Same read-out and setting: the figure for GTCGTA is 0.663 ± 0.0204 fold-change vs cycle 0; for CAAGGG it is 0.5882 ± 0.00585 fold-change vs cycle 0; for CACGAC it is 0.381 ± 0.0158 fold-change vs cycle 0.
On the same count and under the same terms, the figure for GGAACC is 0.539 ± 0.0289 fold-change vs cycle 0; for AGTCCA it is 0.878 ± 0.0374 fold-change vs cycle 0.
As for GAAATA, the binding signal is 1.89 ± 0.115 fold-change vs cycle 0.
Still for that read-out and setting: the figure for AACGTT is 1.33 ± 0.0216 fold-change vs cycle 0.
The same measure, in the same setting: the figure for CTTATA is 2.09 ± 0.123 fold-change vs cycle 0; for AAGGTC it is 0.885 ± 0.0273 fold-change vs cycle 0.
On the same count and under the same terms, in the case of GAAGTC it was 0.906 ± 0.0176 fold-change vs cycle 0; in that of CATATA, 1.91 ± 0.115 fold-change vs cycle 0.
Consider CGATTC, for which the binding signal is 0.738 ± 0.0472 fold-change vs cycle 0.
Still for that read-out and setting: the figure for CGGTTA is 0.748 ± 0.0385 fold-change vs cycle 0; for CTCACA it is 0.895 ± 0.0341 fold-change vs cycle 0.
On the same count and under the same terms, the figure for GGACGA is 0.412 ± 0.0156 fold-change vs cycle 0; for AATCAA it is 2 ± 0.106 fold-change vs cycle 0; for AGGAGC it is 0.46 ± 0.0185 fold-change vs cycle 0.
For AAGTGA, the binding signal was 1.52 ± 0.0501 fold-change vs cycle 0.
On the same count and under the same terms, in the case of ACATCG it was 0.729 ± 0.00758 fold-change vs cycle 0; in that of ATCTGA, 1.39 ± 0.0686 fold-change vs cycle 0.
Same read-out and setting: the figure for ATACAC is 1.36 ± 0.0547 fold-change vs cycle 0; for CTTCGA it is 0.789 ± 0.0144 fold-change vs cycle 0; for ACAAGA it is 1.52 ± 0.0767 fold-change vs cycle 0.
Same read-out and setting: the figure for TCAACA is 1.35 ± 0.0647 fold-change vs cycle 0; for CGATCC it is 0.43 ± 0.0262 fold-change vs cycle 0.

The target in the next assay is T3, SALL4 ZFC4 G921D (HT-SELEX) (Mus musculus, UniProt Q8BX22 870-940, G921D).
T3 sequence: T1 sequence with G52D
The experiment in a line: HT-SELEX; high values mean tight binding. As to conditions: protein: recombinant; vector His6-GST; dsDNA, one strand shown. The gist of the method:
as §1
Consider AGTGAG, for which the binding signal stood at 1.05 ± 0.0473 fold-change vs cycle 0.
On the same count and under the same terms, in the case of ATTGTA it was 1.79 ± 0.162 fold-change vs cycle 0.
On the same count and under the same terms, the figure for AGTATC is 1.44 ± 0.125 fold-change vs cycle 0; for ATCAAG it is 1.47 ± 0.0828 fold-change vs cycle 0.
Same read-out and setting: the figure for ACGAAC is 0.861 ± 0.0438 fold-change vs cycle 0.
Consider ACTGAT, for which the binding signal turned out to be 1.43 ± 0.137 fold-change vs cycle 0.
On to GATACC, for which the binding signal was determined as 1.04 ± 0.0218 fold-change vs cycle 0.
The same measure, in the same setting: in the case of AATATT it was 2.19 ± 0.255 fold-change vs cycle 0; in that of AGGACT, 1.02 ± 0.0375 fold-change vs cycle 0; in that of AAGCTG, 0.801 ± 0.0274 fold-change vs cycle 0.
On the same count and under the same terms, the figure for AAGTCG is 0.747 ± 0.0488 fold-change vs cycle 0; for ATATCA it is 1.83 ± 0.136 fold-change vs cycle 0; for AAGACC it is 0.911 ± 0.0351 fold-change vs cycle 0.
The same measure, in the same setting: the figure for CCGGTA is 0.501 ± 0.0627 fold-change vs cycle 0; for AGAACC it is 0.981 ± 0.014 fold-change vs cycle 0.
In the case of GTCGTA, the binding signal was determined as 0.752 ± 0.0439 fold-change vs cycle 0.
Still for that read-out and setting: in the case of CAAGGG it was 0.665 ± 0.033 fold-change vs cycle 0.
Still for that read-out and setting: in the case of CACGAC it was 0.501 ± 0.0536 fold-change vs cycle 0; in that of GGAACC, 0.622 ± 0.0467 fold-change vs cycle 0.
Same read-out and setting: the figure for AGTCCA is 0.929 ± 0.0398 fold-change vs cycle 0; for GAAATA it is 1.72 ± 0.124 fold-change vs cycle 0; for AACGTT it is 1.24 ± 0.0303 fold-change vs cycle 0.
Consider CTTATA, for which the binding signal came to 1.82 ± 0.197 fold-change vs cycle 0.
Still for that read-out and setting: the figure for AAGGTC is 0.943 ± 0.0196 fold-change vs cycle 0; for GAAGTC it is 0.953 ± 0.00992 fold-change vs cycle 0; for CATATA it is 1.71 ± 0.163 fold-change vs cycle 0.
The same measure, in the same setting: the figure for CGATTC is 0.84 ± 0.0386 fold-change vs cycle 0; for CGGTTA it is 0.801 ± 0.0326 fold-change vs cycle 0.
Same read-out and setting: in the case of CTCACA it was 0.9459 ± 0.00888 fold-change vs cycle 0; in that of GGACGA, 0.498 ± 0.0522 fold-change vs cycle 0.
On to AATCAA, for which the binding signal was found to be 1.81 ± 0.125 fold-change vs cycle 0.
The same measure, in the same setting: the figure for AGGAGC is 0.595 ± 0.0548 fold-change vs cycle 0; for AAGTGA it is 1.42 ± 0.0562 fold-change vs cycle 0.
On to ACATCG, for which the binding signal came out at 0.829 ± 0.0505 fold-change vs cycle 0.
On the same count and under the same terms, in the case of ATCTGA it was 1.35 ± 0.119 fold-change vs cycle 0.
The same measure, in the same setting: the figure for ATACAC is 1.35 ± 0.0583 fold-change vs cycle 0; for CTTCGA it is 0.875 ± 0.0344 fold-change vs cycle 0.
Same read-out and setting: the figure for ACAAGA is 1.39 ± 0.105 fold-change vs cycle 0; for TCAACA it is 1.3 ± 0.0976 fold-change vs cycle 0.
As to CGATCC, the binding signal is 0.584 ± 0.0363 fold-change vs cycle 0.
